The list is not random: actives were taken first. Their share in the collection is about 9.4%.
ELG1 repair inh: blocks ELG1-dependent DNA repair in HEK293T cells. HEK293T ELG1-luciferase reporter, luminescence, 16 h; DNA damage induced by 5-fluorouridine. Potency, µM (top dose mostly 46.1 µM), without a hit: at the highest dose activity change, negative = inhibition, hits mostly inhibitors. actives 2.3% (n = 330,000); note: % is set by controls: 0 for no effect and ±100 for the full control effect; nearly all actives have a fitted effect of over 55% in size
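Overnight (16 hr) co-exposure of 2,000 cells/well to 5-fluorouridine and compound at 37 °C preceded detection. Luciferase was quantified via ONE-Glo luminescence; loss of signal denotes inhibition.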
SMN2 splice up: increases expression of the SMN2 splice variant; actives 2.8% (n = 210,000); AID 1458; HEK293 SMN2-luciferase splicing reporter, luminescence, 30-36 h; Potency, µM (highest dose often 46.1 µM), for the others: top-dose activity change, positive = activation, hits mostly activators; note: % of control where 0% means no effect; nearly all actives have a fitted effect of over 55% in size
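HEK293 cells carry an SMN2 […]–luciferase reporter in which exon 7 inclusion puts luciferase in frame. Cells were plated 10-12 h before compound addition, then incubated 30-36 h at 37C. ONE-Glo luminescence was read; sodium butyrate at 4.5 mM final served as control.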
Rab9 promoter act: Rab9 promoter activation; Huh7 Rab9 promoter-luciferase reporter, luminescence, 24 h; Potency, µM (titrated, usually from 9.22 µM), without a hit: at the top dose activation, negative = inhibition, usual class: activators; actives 2.8% (n = 320,000); note: % of control where 0% means no effect; nearly all actives have a fitted effect of over 60% in size
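Cell-based reporter: Huh7 stable for Rab9 promoter-driven luciferase, plated in reduced-serum medium with 10% FBS at 1500 cells/well, compound-treated 24 h at 37 °C, luminescence read after 10 min reagent.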
NPC1 promoter act: NPC1 promoter activation. actives 2.4% (n = 320,000). Potency, µM (titrated, usually from 9.22 µM), for inactives: at the top dose activation, usual class: activators. AID 485313. Huh7 NPC1 promoter luciferase reporter, 24 h; note: % of control where 0% means no effect; nearly all actives have a fitted effect of over 60% in size
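Luminescence read-out of NPC1 promoter-driven luciferase in stably transfected Huh7 cells; compounds delivered in DMSO and left 24 h at 37C, 5% CO2, qHTS titration format.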
ELG1 genotox: inducers of genotoxicity in HEK293T ELG1-luciferase cells. HEK293T ELG1-luciferase reporter, luminescence, 16 h. AID 504466. Potency, µM (highest dose often 46 µM), for inactives: at the highest dose activity change, positive = activation, hits mostly activators. actives 1.3% (n = 330,000); note: % of control where 0% means no effect; nearly all actives have a fitted effect of over 60% in size
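HEK293T cells expressing luciferase-tagged ELG1 were treated with compound or DMSO for 16 hr at 37°C. Luciferase activity was then read after 30 min with ONE-Glo at room temperature; rising signal flags genetic stress.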
FLuc counter: inhibits or activates purified firefly luciferase, miR-21 counter-screen; actives 6.9% (n = 360,000); Potency, µM (doses to about 57.5 µM), for inactives: top-dose activity change, negative = inhibition, actives largely listed as inhibitors; AID 588342; purified FLuc, Km substrates, luminescence inhibition;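 note: plate controls were vehicle for no effect and reference inhibitor for full effect; nearly all actives have a fitted effect of over 55% in size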
Target sequence (P08659 whole entry, looked up): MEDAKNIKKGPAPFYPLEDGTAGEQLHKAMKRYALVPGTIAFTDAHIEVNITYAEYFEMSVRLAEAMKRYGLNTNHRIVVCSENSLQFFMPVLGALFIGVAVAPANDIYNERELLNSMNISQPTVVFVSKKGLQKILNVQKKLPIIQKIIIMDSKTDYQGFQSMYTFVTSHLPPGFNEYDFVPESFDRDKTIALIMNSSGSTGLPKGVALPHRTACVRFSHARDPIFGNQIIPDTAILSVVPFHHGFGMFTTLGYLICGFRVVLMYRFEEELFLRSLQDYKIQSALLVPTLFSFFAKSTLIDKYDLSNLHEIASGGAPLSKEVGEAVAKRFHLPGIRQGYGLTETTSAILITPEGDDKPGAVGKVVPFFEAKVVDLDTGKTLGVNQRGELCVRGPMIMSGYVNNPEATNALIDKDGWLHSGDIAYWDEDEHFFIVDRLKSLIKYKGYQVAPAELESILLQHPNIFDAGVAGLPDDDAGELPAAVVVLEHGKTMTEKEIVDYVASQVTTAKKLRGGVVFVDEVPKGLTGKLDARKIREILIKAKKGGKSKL
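Purified P. pyralis luciferase (10nM final) with 10uM D-luciferin and 10uM ATP (Km levels) in 50mM Tris acetate pH 7.5, 10mM Mg acetate, 0.01% Tween-20, 0.05% BSA; qHTS 6-point titration, ~60 µM downward; luminescence read.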
Numbers without * were called inactive; ? = inconclusive; · = no result given; ! = a repeat was not active; [ ] = another dose, or the depositor's remark. Calls come from the whole dose curve; as a rule, active = well fitted curve in the direction sought with a large enough effect; inconclusive = small, poorly fitted or top-dose-only effect, or another doubt; inactive = no such curve, though single readings can be large; an effect the other way counts as inactive or inconclusive. Potency is the fitted concentration of half-maximal effect.

SMILES | ELG1 repair inh | SMN2 splice up | Rab9 promoter act | NPC1 promoter act | ELG1 genotox | FLuc counter
CCc1ccccc1NC(=O)CN(C)S(=O)(=O)c1cccc2nsnc12 | · | 0% | · | · | · | -4%
Cc1cccc(NC(=O)c2ccc(S(=O)(=O)NCc3cccnc3)cc2)c1 | 15µM* | · | -1% | 1% | -19% | 3%
CC(C)(C)c1nnc(N/N=C/c2ccccc2O)n(N)c1=O | 21µM* | -71% | -16% | -7% | -2% | ?
O=C(CCn1c(=O)oc2ccccc21)Nc1ccc2c(c1)OCCO2 | ? | · | ? | ? | ? | 19µM*
O=C(Nc1ccc(C(=O)N2CCN(c3ccccc3)CC2)cc1)c1nsc2ccccc12 | · | · | · | · | · | 5.4µM*
COc1ccc(-c2c(C#N)c(SCC(=O)Nc3cccc(Cl)c3)nc(C)c2C(=O)Nc2ccccc2)cc1OC | · | 18% | · | · | · | -1%
O=C(/C=C/c1ccccc1)c1ccc2c(c1)OCO2 | ? | · | ? | ? | ? | 2.1µM*
CCCn1c(-c2ccc(F)cc2)nc2c(N3CCCN(Cc4ccccc4)CC3)nc(C)nc21 | · | -27% | · | · | · | ·
CC1CCCCN1C(=O)COC(=O)CNC(=O)c1sc2ccccc2c1Cl (stereo not given) | 26% | · | -4% | 0% | -2% | ?
Cc1ccc(NC(=O)N(Cc2cn(C)c3ccccc23)C2CCCCC2)cc1C | · | 11% | · | · | · | ?
CC(=O)Nc1ccc(-c2cc(C(=O)O)c3ccccc3n2)cc1 | -7% | · | 0% | -3% | -2% | 3.4µM*
Cc1cc(/C=C2\SC(=S)NC2=O)c(C)n1-c1cccc(O)c1 | ? | · | 1.6µM* | 2.5µM* | ? | 1.1µM*
CCn1c(=O)c(C(=O)Nc2ccc(C(C)=O)cc2)nc2ccccc21 | · | 28% | · | · | · | 15µM*
CC(=C/c1ccco1)/C=N/N1CCN(c2ccccc2)CC1 | ? | ? | 1.8µM* | 2.5µM* | ? | 2.7µM*
Cc1ccc(O)c(NC(=O)CCSc2nc(-c3ccco3)cc(C(F)(F)F)n2)c1 | · | -8% | · | · | · | -3%
CCOc1ccc(CCNC(=O)CCCc2cc(-c3ccc(OCC)cc3)on2)cc1 | · | 0% | · | · | · | -8%
Cc1ccccc1-n1nnnc1SCc1ncc(-c2ccccc2)o1 | -4% | -12% | 4% | -1% | -1% | ?
COCc1nc(-c2ccc(-c3ccccc3)nc2OC)no1 | 28% | 22µM* | 4µM* | ? | 4% | ?
CN(C)c1ccc(/C=C/c2ccc3ccccc3[n+]2C)cc1 | ? | -74% | -47% | -35% | 10% | ?
Cc1c(C(C)(C)C)sc(=NC(=O)c2ccccc2O)n1C | ? | · | 1µM* | 2.8µM* | ? | 0.95µM*
COc1cccc(C(=O)CSc2nccn2C)c1 | ? | · | 2.5µM* | 1.6µM* | ? | 17µM*
Cc1cc(C(=O)COC(=O)c2cccc(O)c2)c(C)n1C1CC1 | ? | · | ? | ? | ? | 0.27µM*
Clc1ccccc1Cn1nc(-c2ccccc2)nc1-c1ccccc1 | 9% | -7%[1.84 µM] | -2% | 1% | 1% | -19%
Cc1ccc(NC2(c3ccccc3)C(=O)c3ccccc3C2=O)cc1F | · | 8% | · | · | · | 3%
COc1ccc([C@H]2CC(=O)C=C(c3cccc4c3Oc3ccccc3S4)C2)cc1OC | 18µM* | · | -2% | -5% | -4% | 4%
SMILES | ELG1 repair inh | SMN2 splice up | Rab9 promoter act | NPC1 promoter act | ELG1 genotox | FLuc counter
O=C1CC(c2ccccc2)Cc2[nH]c(=O)c(-c3nc(-c4ccc(Cl)c(Cl)c4)cs3)cc21 (stereo not given) | · | 5% | · | · | · | -6%
O=C(CCNC(=O)c1ccccc1)NCc1ccccc1F | ? | · | 19% | 10% | 11% | 2.7µM*
CCN(c1ccccc1)S(=O)(=O)c1ccc(OC)c(NC(=O)Cc2ccc(OC)c(OC)c2)c1 | 18µM* | · | -8% | 1% | -6% | ·
O=C(Nc1nnc(S(=O)(=O)N2CCOCC2)s1)c1cccc(F)c1 | ? | · | ? | ? | -2% | 15µM*!
O=C(c1ccccc1)c1ccc2cc(O)ccc2c1 | ? | · | ? | ? | ? | 15µM*
COc1ccc(Cl)cc1C(=O)NC1=NCCS1 | ? | · | 14% | 0% | 3% | ?
COCc1c(C(=O)N2CCN(Cc3nc4ccccc4s3)CC2)oc2ccccc12 | 2% | · | 7% | 2% | 1% | ?
C=C[C@H]1CCC=C2C(=O)CCC[C@@H]21 | · | 2% | · | · | · | ·
Cc1cc(C)nc(NC(=NCCc2c[nH]c3ccccc23)NC(=O)Nc2cccc([N+](=O)[O-])c2)n1 | 5.2µM* | -14% | -6% | -5% | -4% | 0%
Cc1cc(C)cc(-n2cnc3cc(C(=O)NC4CCCCCC4)ccc32)c1 | · | · | · | · | · | -11%
COc1ccc(C(=O)NC(=S)NNC(=O)c2ccccc2O)cc1 | 17% | · | 0% | 2% | 15% | 21µM*
CCOc1ccc(-n2c(/C=C/c3cccc(F)c3)nc3cc(OC)c(OC)cc3c2=O)cc1 | · | · | · | · | · | 0%
Cc1cc(C)c(CN2CCC(n3nccc3NC(=O)c3ccccc3Cl)CC2)cc1C | -25% | · | 5% | 1% | -9% | -5%
Cc1nc(Nc2ccc(S(=O)(=O)N3CCCCC3C)cc2)c2nnn(Cc3ccccc3)c2n1 (stereo not given) | 7.3µM* | -40% | -7% | -16% | -5% | -3%
O=C1c2ccccc2NC(c2ccccc2O)N1O (stereo not given) | ? | · | -1% | -1% | -3% | 0%
COc1ccc(-c2ccc(SCC(=O)N3CCOCC3)nn2)cc1OC | 26% | -22% | 4% | 22% | ? | 15µM*
CCN(CC)C(=O)c1cc(-c2ccc(Br)cc2)on1 | ? | ? | 3.2µM* | 2µM* | ? | 9.5µM*
COc1ccc(Cl)cc1NC(=O)C(C)n1nnc2sc3c(c2c1=O)CCCC3 (stereo not given) | · | 1% | · | · | · | 0%
COc1cc(SC)ccc1C(=O)Nc1ncc(C)s1 | ? | 1.3µM* | 0.45µM* | ? | ? | 0.13µM*
COc1ccc2oc(-c3ccc(C)c(NC(=O)COc4cc(C)cc(C)c4)c3)nc2c1 | · | 1% | · | · | · | -1%
COc1ccccc1NC(=O)C(C)Sc1nnc2ccc3ccccc3n12 (stereo not given) | · | · | · | · | · | 0%
CC(C)c1ccc(NC(=O)CSC2=Nc3ccccc3C3=NC(CCC(=O)NCc4cccs4)C(=O)N23)cc1 (stereo not given) | · | · | · | · | · | -9%
COCCn1c(=O)c(-c2cc(F)cc(F)c2)nc2cnc(Nc3cccc(OC)c3)nc21 | · | 3% | · | · | · | ·

Compound activity as filed in PubChem BioAssay.
